From PubChem BioAssay
HSF1 activator: HSF-1 activators, primary screen, NIH3T3-HGL cells, MG132 stress, luminescence, single point; NIH3T3-HGL HSF-1 luciferase reporter, 8 h; 100% = twice DMSO control signal; activation, % at 9 µM; AID 504408, 2011; 300,000 tested, 1.7% active;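 active means mean replicate activation of at least 50% with a set share of replicates each reaching 50%; inconclusive means only one of those two conditions met; inactive means mean below 50% and too few replicates reaching it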;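 further: 0% = median of the neutral control wells and 100% = twice that signal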
TWEAK Fn14 block: inhibitors of TWEAK-Fn14 signaling, primary screen, luciferase reporter cells, uHTS; AID 1159606, 2016; inhibition, % at 10 µM; 360,000 tested, 2% active; TWEAK-stimulated Fn14 reporter cells, luciferase luminescence, 8 h; in the data active means inhibition above about 50%
HSF1 inhib: HSF1 inhibitors in luciferase reporter cells, primary screen, cell-based, NIH3T3, luminescence; NIH3T3-HGL HSE-luciferase, MG132-induced, luminescence 8 h; stronger effect = lower value; activity change, negative = inhibition, % at 7.5 µM (by protocol); 300,000 tested, 0.77% active; AID 2098, 2009;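 active means more than half of replicate wells show activity change below -50%, luminescence cut by over half; inconclusive means some wells, but at most half, below -50%; inactive means no replicate well below -50%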;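 further: luciferase reports HSF-1 transcriptional activity via heat shock element; 0% = median of DMSO wells and -100% = zero luminescence signal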
TROY signal inh: inhibitors of TROY-driven NF-kB signaling, primary screen, Q293 LMP1-TROYcd cells, NF-kB luciferase, uHTS | Q293 LMP1-TROYcd NF-kB luciferase reporter, 4 h | inhibition, % at 10 µM | 360,000 tested, 0.98% active | AID 1347056, 2019;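 active means compounds whose plate-normalised and pattern-corrected inhibition of the luciferase reporter signal at the single screening dose is 50% or more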
HSP90 inh: HSP90 inhibitors, primary screen, cell lysate, luminescence. Rabbit reticulocyte lysate, luciferase refolding luminescence, 3 h. 290,000 tested, 0.91% active. Heat shock protein HSP 90 (rabbit reticulocyte lysate; luciferase refolding). inhibition, % at 5.6 µM;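 active means inhibition above the screen-wide mean plus 3 SD, computed separately per campaign, cut at about 16% in these data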;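 further: 0% = DMSO wells and 100% = 60 µM geldanamycin wells; inhibitors lower the luminescence because luciferase stays unfolded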
LMP1 NFkB inh: EBV LMP1-driven NF-kappaB luciferase reporter inhibitors, primary screen, cell-based, luminescence, single point; LMP1-induced NF-kappaB luciferase reporter cells; inhibition, % at 12.5 µM; 350,000 tested, 0.69% active; AID 504558, 2011; in the data active means inhibition above about 41%; inconclusive means no clear call, values can overlap the other calls;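 further: 0% = neutral control wells and 100% = reference inhibitor control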
* = called active by the depositor; ? = inconclusive; · = no result given. Compounds with a hit are over-represented: about 4.7% of the library has one in this group of screens.

SMILES	HSF1 activator	TWEAK Fn14 block	HSF1 inhib	TROY signal inh	HSP90 inh	LMP1 NFkB inh
CC1=C(C(=O)N2CCCCCC2)CC(CC(=O)NCCN2CCOCC2)C(=O)N1Cc1ccccc1 (stereo not given)	·	10.6	·	10.3	·	·
COc1ccccc1C1c2ccc3ccccc3c2Oc2ncn(CCN(C)C)c(=N)c21 (stereo not given)	-25.6	-8.2	-6.6	-6.3	4.8	47.6*
CCNC(=O)C1(C)CCCN(C(=O)c2cc(OC)ccc2Br)C1 (stereo not given)	·	-16.6	·	2.9	·	·
O=C(NCc1ccccc1)C1Cc2c(-c3ccc(Cl)cc3)ccnc2O1 (stereo not given)	·	-2.1	·	9.9	·	·
O=C(NCc1cccc(C(F)(F)F)c1)c1ccc2sc(C3=C[C@@H](O)[C@@H](O)[C@@H](CO)O3)nc2c1	·	8.3	·	19.6	·	·
O=C1NC[C@@H](CCCCN2C[C@H](Cc3ccccc3)N(CC3CCCCC3)C(=O)C2=O)N(CCc2ccccc2)C1=O	·	5.2	·	-8.2	·	·
O=C(COc1ccc([N+](=O)[O-])cc1)NNC(=O)C1COc2ccccc2O1 (stereo not given)	·	11.5	·	2.1	·	7.1
COc1ccc(-c2nc3ccccc3n2OC(C)C(=O)O)cc1 (stereo not given)	16.7	-34.5	14.4	-28.4	2.5	-7.7
CCCOc1ccc(/C(O)=C2/C(=O)C(=O)N(CCN(C)C)C2c2ccc(O)c(OC)c2)cc1 (stereo not given)	-80.1	4.7	-76.9*	10.8	7.2	-0.8
CCc1nc2c(OCc3cc(Cl)cc(Cl)c3)cccn2c1N(C=O)Cc1ccc(OC)cc1	·	14.4	·	9.0	·	·
COc1ccccc1NC(=O)c1c(Nc2ccccc2C)sc(C(=O)Nc2cccc(Cl)c2)c1N	-3.8	85.7*	-0.4	22.1	-4.6	42.8*
CCCCn1nnnc1C(c1ccccc1)N1CCCN(Cc2ccc(F)cc2)CC1 (stereo not given)	·	8.0	·	0.7	·	·
CC1(C)C2CCC1(C)C(OCC[N+](C)(C)CC(=O)OC1CCCCC1)C2 (stereo not given)	-5.8	11.5	-8.4	20.4	3.8	68.3*
COc1ccccc1C(=O)/C=C/c1ccc(N2CCCCC2)c([N+](=O)[O-])c1	9.7	55.2*	2.6	-34.3	3.8	-10.7
c1ccc2c(c1)ccc1ccccc12	·	-16.2	·	-1.7	·	-1.9
O=C(Nc1nc2c(F)cc(F)cc2s1)C1CCN(C(=O)c2ccc(F)cc2)CC1	26.9	-6.0	9.6	-18.6	·	-6.0
CCCCCOC(=O)C1=C(C)NC(=O)NC1c1ccc(OC)cc1 (stereo not given)	17.1	69.9*	-0.5	2.8	1.9	1.6
Cc1ccc(C(C(=O)NCc2ccccc2)N(Cc2cccs2)C(=O)c2ccc3c(c2)OCCO3)cc1 (stereo not given)	-39.7	54.3*	-44.5	15.5	0.3	-2.9
COc1ccc2c(c1)CC/C(=C\c1ccc(OC)c(Cn3nc(C)cc3C)c1)C2=O	17.6	30.3	3.4	31.0	2.7	-12.4
Oc1ccc(-c2n[nH]c(C(F)(F)F)c2-c2ccccc2)c(O)c1	-7.3	56.4*	-0.8	31.4	1.4	7.0
CC1(C)CC(CC(=O)O)(c2ccc(F)cc2)CCO1 (stereo not given)	31.6	-1.7	8.7	-9.2	0.0	3.6
Cn1c2ccccc2c2ncn(CCCN3CCOCC3)c(=O)c21	-11.9	-1.6	0.1	9.2	2.6	-8.0
CCOc1c(Cl)cc(/C=N/NC(N)=S)cc1OC	-34.4	52.0*	-8.3	12.8	3.6	5.1
CN1CC=C2C(C#N)=C(N)C(C#N)(C#N)C(c3cccc(Cl)c3Cl)C2C1 (stereo not given)	113.3*	-9.7	63.5	-5.2	-0.1	-5.2
CC1=C(C(=O)N(C)C)CC(CC(=O)NC2CCCCC2)C(=O)N1Cc1ccc(F)cc1 (stereo not given)	·	-14.5	·	-8.7	·	·
SMILES	HSF1 activator	TWEAK Fn14 block	HSF1 inhib	TROY signal inh	HSP90 inh	LMP1 NFkB inh
COc1ccc(C2CC3CC(c4ccccc4)N2O3)cc1 (stereo not given)	17.2	5.8	3.5	-5.8	0.2	5.2
CSCCC(NC(=O)C1CCCCC1)c1nc2ccccc2[nH]1 (stereo not given)	15.1	-3.1	0.5	9.0	-5.0	·
C#CCN(C[C@@H]1[C@@H](OC(=O)NCC2CCCCC2)[C@@H](OC(=O)NCC2CCCCC2)Cn2c(=O)n(CCCCCC)c(=O)n21)S(=O)(=O)c1ccc(C)cc1	·	-4.0	·	5.0	·	0.3
Cc1cccc2sc(NC(=O)C3CCCO3)nc12 (stereo not given)	63.4*	-7.5	30.3	-55.9	-1.6	-39.2
Cc1c(CCCl)c(Cl)n2c(nc3ccccc32)c1C#N	·	108.9*	·	26.9	·	66.4*
COc1ccc(S(=O)(=O)N2CCC(C(=O)NCCC(=O)NCc3ccccn3)CC2)cc1	·	12.3	·	-28.7	·	9.3
Cc1ccc(C2NNC(=O)C2NC(=O)c2ccccc2)cc1 (stereo not given)	64.8*	-4.0	35.3	-30.6	2.0	-16.8
Cc1cc(C(=O)COC(=O)C2CCN(C(=O)c3ccc(Cl)cc3)CC2)c(C)n1CC1CCCO1 (stereo not given)	-30.7	67.9*	-23.4	19.2	5.1	4.9
C/C(=N\NC(=S)NC1CCCCC1)c1ccc(O)cc1	-2.2	-2.9	-4.7	-4.2	-1.0	-23.1
CN1CCC(OC(=O)COc2ccccc2)CC1	7.0	-7.0	-3.7	-12.3	-0.1	2.5
COc1ccccc1/C=N/n1c(N)c(S(=O)(=O)c2cccs2)c2nc3ccccc3nc21	11.7	17.6	12.9	-10.3	0.8	-14.2
COc1ccc(Nc2cc(C)c3cc([N+](=O)[O-])ccc3n2)cc1	28.5	50.8*	17.7	-13.2	0.9	-7.4
COc1cc(NCCCn2cnc3c(OC)ncnc32)cc(OC)c1OC	·	-19.4	·	-4.3	·	0.0
Cc1ccc(S(=O)(=O)N2CCOCC2)cc1NC(=O)COC(=O)c1cccnc1Cl	53.6*	-0.7	6.4	1.3	-0.5	0.9
NC(c1csc(Nc2ccc(C(=O)NCCCO)cn2)n1)c1ccccc1Cl (stereo not given)	·	-31.2	·	-8.2	·	·
Cc1ccc(C(C)NC(=O)Cc2cccs2)cc1C (stereo not given)	8.8	10.0	1.8	7.6	2.6	-0.8
CCOc1ccc(/C=C/C(=O)C(C(N)=O)=C2SCCS2)cc1	74.9*	4.8	48.9	-32.0	-1.4	-16.5
Cc1cc(C(=O)Nc2ccccc2C(=O)N2CCCCC2)ccc1[N+](=O)[O-]	11.2	-12.2	-3.2	10.7	3.9	4.5
Nc1cc2c(cc1[N+](=O)[O-])-c1ccccc1C2=NO	·	72.5*	·	43.0	·	8.7
CC1=CC(Cc2ccccc2)N(C)C(C(N)=O)C1 (stereo not given)	·	-18.9	·	-8.6	·	·
CC(Nc1ncnc2sccc12)c1ccccc1 (stereo not given)	-83.5	53.9*	-80.9*	31.7	1.5	23.5
